Experimental data as given in PubChem BioAssay.
Calls of active or inactive are those of the source. Unless noted, no rule for the calls is given here.

Tests used:
[1] = HepG2 liver cancer cell viability effects, profiling panel, resazurin fluorescence, 24 h, PK04 Diversity Set (AID 1172); details: higher = more signal
[2] = basal S. cerevisiae growth modulation, no modifier, primary screen, OD600, strain BY4716, 24 h, basal condition (AID 1173); details: OD600, 24 h, higher = more signal, called active from +8 up or from −8 down
[3] = MM1S myeloma cell viability, profiling panel, resazurin fluorescence, basal, 24 h, PK04 Diversity Set (AID 1174); details: higher = more signal, called active from +8 up or from −8 down;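 also: MM1S multiple myeloma cell line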
[4] = molecular target: Dihydroorotate dehydrogenase (quinone), mitochondrial (Plasmodium falciparum (isolate 3D7)) (UniProt Q08210); test: PfDHODH enzyme inhibitors, primary screen, biochemical, C-terminal His tag, absorbance 600 nm (AID 1175); details: DCIP absorbance 600 nm, higher = more signal, called active from +8 up or from −8 down;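 also: recombinant parasite enzyme with a five histidine tag at its C terminus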
[5] = P. aeruginosa biofilm formation inhibitors, primary screen, strain PAO1, LB-PBS medium, absorbance 600 nm (AID 1176); details: P. aeruginosa PAO1 growth/biofilm, A600, 12 h; higher = more signal
[6] = S. cerevisiae RM11-1a growth modifiers, primary screen, strain RM11-1a, OD600, basal, 24 h (AID 1177); details: OD600, 24 h, higher = more signal, called active from +8 up or from −8 down;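 also: cultures grown under basal conditions with no added stressor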
[7] = E. coli acrAB mutant growth effects, primary screen, E. coli filamentation inducers, strain DRC39, OD650, 24 h (AID 1178); details: higher = more signal, called active from +8 up or from −8 down;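 also: growth measured as culture turbidity by optical density at 650 nm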
[8] = E. coli acrAB mutant growth effects, primary screen, E. coli filamentation inducers, strain DRC39, OD650, 48 h (AID 1179);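 also: screen aims at cell division blockers that make cells filament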; details: E. coli DRC39 delta-acrAB growth, higher = more signal, called active from +8 up or from −8 down
[9] = RPMI8226 myeloma cell viability, profiling panel, resazurin fluorescence, basal, 24 h, PK04 Diversity Set (AID 1180); details: higher = more signal;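 also: RPMI8826 multiple myeloma cell line at 5000 cells per well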
[10] = molecular target: E3 ubiquitin-protein ligase XIAP (Homo sapiens) (UniProt P98170); test: XIAP binders, primary screen, biophysical, small-molecule microarray, fluorescence 635 nm (AID 1181); details: small-molecule microarray binding, higher = more signal;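 also: score merges 667 nm emission and signal to noise over triplicate slides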
[11] = system: XIP peptide (Xip251-270) binding; test: small-molecule binders of XIP peptide, primary screen, biochemical, small-molecule microarray, fluorescence 635/667 nm, 0.1 µg/mL protein (AID 1182); details: fluorescent protein binding, 635 nm, higher = more signal, called active from +8 up or from −8 down
XIP peptide (Xip251-270) = test: small-molecule binders of XIP peptide, primary screen, biochemical, small-molecule microarray, fluorescence 635/667 nm, 0.5 µg/mL protein (AID 1183); details: small-molecule microarray binding, fluorescence 635 nm; higher = more signal
[12] = Plasmodium falciparum growth inhibition, primary screen, strain 3D7, DAPI fluorescence, 100 nL (AID 1184);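 also: parasites grown inside human red blood cells in medium with human serum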; details: P. falciparum 3D7 growth, 3 d, higher = more signal
[13] = molecular target: Homeobox protein Hox-A13 (Mus musculus) (UniProt Q62424); test: inhibitors of HoxA13-DNA binding, primary screen, biochemical, fluorescence polarization, labeled oligonucleotide (AID 1185); details: 15 min, higher = more signal, called active from +8 up or from −8 down
[14] = inhibitors of hydroxyurea-induced Chk1 phosphorylation, primary screen, imaging, HeLa, phospho-Chk1 antibody, percent positive cells (AID 1186); details: hydroxyurea-induced phospho-Chk1 immunofluorescence imaging, higher = more signal
[15] = inhibitors of hydroxyurea-induced Chk1 phosphorylation, primary screen, imaging, HeLa, phospho-Chk1 nuclear intensity (AID 1187); details: hydroxyurea-induced phospho-Chk1 immunofluorescence imaging, higher = more signal

E3 ubiquitin-protein ligase XIAP (Homo sapiens), sequence (P98170 whole entry, looked up): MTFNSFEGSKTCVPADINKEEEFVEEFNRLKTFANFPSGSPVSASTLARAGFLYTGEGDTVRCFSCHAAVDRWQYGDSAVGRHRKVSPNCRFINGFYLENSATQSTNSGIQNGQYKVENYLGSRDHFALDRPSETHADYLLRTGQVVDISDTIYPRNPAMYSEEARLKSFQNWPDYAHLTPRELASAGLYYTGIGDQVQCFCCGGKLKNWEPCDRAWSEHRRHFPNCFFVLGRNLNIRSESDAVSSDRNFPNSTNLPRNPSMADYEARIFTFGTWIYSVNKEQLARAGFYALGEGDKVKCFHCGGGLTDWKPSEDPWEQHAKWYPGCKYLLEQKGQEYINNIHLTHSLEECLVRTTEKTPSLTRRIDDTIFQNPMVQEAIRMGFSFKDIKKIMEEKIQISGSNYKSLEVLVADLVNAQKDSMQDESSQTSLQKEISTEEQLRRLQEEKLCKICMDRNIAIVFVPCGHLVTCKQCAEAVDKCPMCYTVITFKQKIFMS
Dihydroorotate dehydrogenase (quinone), mitochondrial (Plasmodium falciparum (isolate 3D7)), sequence (Q08210 whole entry, looked up): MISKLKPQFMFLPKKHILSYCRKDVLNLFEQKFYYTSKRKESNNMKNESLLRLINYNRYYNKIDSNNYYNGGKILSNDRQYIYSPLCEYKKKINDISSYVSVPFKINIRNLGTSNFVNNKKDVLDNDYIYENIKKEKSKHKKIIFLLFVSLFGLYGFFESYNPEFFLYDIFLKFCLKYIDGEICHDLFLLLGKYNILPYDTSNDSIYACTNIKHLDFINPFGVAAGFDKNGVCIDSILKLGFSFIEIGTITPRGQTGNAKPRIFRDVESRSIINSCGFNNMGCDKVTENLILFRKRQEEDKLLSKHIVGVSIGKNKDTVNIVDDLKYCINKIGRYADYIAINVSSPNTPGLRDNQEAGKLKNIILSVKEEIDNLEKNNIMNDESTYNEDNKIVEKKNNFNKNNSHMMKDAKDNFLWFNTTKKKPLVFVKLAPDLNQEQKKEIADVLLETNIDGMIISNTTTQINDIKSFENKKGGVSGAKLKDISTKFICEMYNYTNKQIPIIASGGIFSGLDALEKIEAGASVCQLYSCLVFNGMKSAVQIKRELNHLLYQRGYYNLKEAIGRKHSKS
Homeobox protein Hox-A13 (Mus musculus), sequence (Q62424 whole entry, looked up): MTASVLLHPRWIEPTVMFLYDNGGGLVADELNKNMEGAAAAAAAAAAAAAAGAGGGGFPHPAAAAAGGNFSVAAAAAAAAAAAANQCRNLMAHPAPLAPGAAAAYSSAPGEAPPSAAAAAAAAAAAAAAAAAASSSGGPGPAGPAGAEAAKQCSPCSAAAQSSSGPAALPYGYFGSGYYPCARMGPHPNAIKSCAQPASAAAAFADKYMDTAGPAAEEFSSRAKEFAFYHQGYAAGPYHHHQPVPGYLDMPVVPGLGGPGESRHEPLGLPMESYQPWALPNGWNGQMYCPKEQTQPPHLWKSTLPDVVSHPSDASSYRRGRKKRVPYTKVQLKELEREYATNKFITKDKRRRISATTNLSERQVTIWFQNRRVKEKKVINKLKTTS

Row | SMILES | z-score [1] | z-score [2] | z-score [3] | composite z-score [4] | z-score [5] | z-score [6] | z-score [7] | z-score [8] | z-score [9] | composite z-score [10] | composite z-score [11] | composite z-score (XIP peptide (Xip251-270)) | z-score [12] | z-score [13] | z-score [14] | z-score [15]
1 | C=C(/C(=C/C[C@H](OC(=O)c1ccncc1)c1ccc(OCCO)cc1)c1cc(C(=O)OC)ccc1OC)C(C)C | 0.438 | -1.44 (inactive) | -0.0968 (inactive) | -1.88 (inactive) | -0.681 (inactive) | -0.517 (inactive) | -0.427 (inactive) | -0.579 (inactive) | -0.0979 | -0.0095 | 0.249 (inactive) | 0.505 | -2.87 | -3.23 (inactive) | -0.962 (inactive) | -0.621 (inactive)
2 | CCOC(=O)C[C@H]1[C@H](OC(=O)c2ccc(-c3ccccc3)cc2)[C@@H](NC(=O)c2ccccc2)c2cc(OCCCO)ccc2N1C(=O)Cc1ccc(OC)cc1 | -0.161 | 0.742 (inactive) | 0.393 (inactive) | 0.593 (inactive) | 0.845 (inactive) | 1.47 (inactive) | 0.835 (inactive) | 0.451 (inactive) | -0.041 | -0.0936 | -0.11 (inactive) | -0.664 | -1.09 | -1.36 (inactive) | -0.0036 (inactive) | 0.16 (inactive)
3 | OCC1C=C(/C=C/c2ccccc2)CN1Cc1ccccc1Br (centres undefined) | 0.233 | -9.92 (active) | -0.813 (inactive) | -0.0313 (inactive) | -0.0461 (inactive) | -0.877 (inactive) | 1.79 (inactive) | 0.183 (inactive) | -0.589 | -0.122 | 1.74 (inactive) | 0.698 | -0.982 | -2.19 (inactive) | -0.449 (inactive) | -0.283 (inactive)
4 | C=C(/C(=C/C[C@H](OC(C)=O)c1ccc(OCCO)cc1)c1cc(C(=O)OC)ccc1OC)C(C)C | 1.5 | -0.962 (inactive) | 0.012 (inactive) | -0.858 (inactive) | 0.613 (inactive) | -0.0571 (inactive) | 0.483 (inactive) | 0.232 (inactive) | 0.0628 | -0.307 | 0.537 (inactive) | 0.808 | -2.9 | -3.69 (inactive) | 0.418 (inactive) | 1.29 (inactive)
5 | CC1CC/C=C\[C@H]2OC34C=CCN(Cc5ccccc5)C(=O)[C@H]3N(C(C)CO)C(=O)[C@@H]4C2C(=O)O1 (some centres undefined) | 0.36 | -1.39 (inactive) | 0.678 (inactive) | -0.166 (inactive) | -0.525 (inactive) | -0.0642 (inactive) | 0.492 (inactive) | 1 (inactive) | 0.233 | 0.0772 | -0.49 (inactive) | 0.0057 | -0.562 | -5.87 (inactive) | -0.682 (inactive) | -0.602 (inactive)
6 | CCOC(=O)C[C@H]1[C@H](OC(=O)c2ccc(C(=O)c3ccccc3)cc2)[C@@H](NC(=O)Cc2ccc(OC)cc2)c2cc(OCCCO)ccc2N1C(=O)c1ccc2ccccc2n1 | -0.0666 | -0.337 (inactive) | -0.0911 (inactive) | 0.764 (inactive) | 0.207 (inactive) | 0.11 (inactive) | -0.572 (inactive) | -0.335 (inactive) | 0.273 | 0.0801 | 0.845 (inactive) | 0.172 | -0.129 | -1.9 (inactive) | 0.112 (inactive) | -0.189 (inactive)
7 | COc1ccc([C@H]2OC[C@@H]3CCC(=O)N32)cc1 | 0.219 | 0.242 (inactive) | 0.526 (inactive) | -0.0915 (inactive) | -0.133 (inactive) | 0.189 (inactive) | 0.905 (inactive) | 0.593 (inactive) | 0.131 | -0.199 | 0.467 (inactive) | 0.394 | 0.401 | 0.119 (inactive) | -0.208 (inactive) | -0.183 (inactive)
8 | COC(=O)[C@@]1(Cc2ccc(OC)cc2)[C@H]2c3cc(C(=O)N4CCCC4)n(CCCNc4ncc(C(F)(F)F)cc4Cl)c3C[C@H]2CN1C(=O)c1ccccc1 | 0.808 | 1.01 (inactive) | -1.12 (inactive) | -0.199 (inactive) | -0.0982 (inactive) | 0.398 (inactive) | -0.0379 (inactive) | -0.816 (inactive) | -2.67 | 0.0986 | -0.546 (inactive) | 0.736 | -1.41 | -4.1 (inactive) | 0.259 (inactive) | -0.101 (inactive)
9 | O=C1O[C@H](c2ccccc2)[C@H](c2ccccc2)N2[C@H]1[C@@H](C(=O)NC[C@H](O)c1ccccc1)[C@]1(C(=O)Nc3ccc(C#CC4=CCCCC4)cc31)[C@H]2c1ccccc1OCCO | -2.02 | 1.89 (inactive) | -6.77 (inactive) | -0.894 (inactive) | 2.9 (inactive) | 1.96 (inactive) | -0.561 (inactive) | 0.105 (inactive) | -6.5 | -0.144 | -0.0939 (inactive) | 0.203 | -0.285 | 1.5 (inactive) | 0.0263 (inactive) | -0.294 (inactive)
10 | C=CC[C@]1(C(N)=O)N=C(c2ccc(OCCCO)cc2)O[C@H]1c1ccccc1 | -0.095 | -0.496 (inactive) | -0.0113 (inactive) | 0.867 (inactive) | 0.248 (inactive) | -0.412 (inactive) | 0.247 (inactive) | -0.875 (inactive) | -0.52 | -0.0749 | 0.672 (inactive) | 0.787 | -1.09 | -6.17 (inactive) | 0.344 (inactive) | 0.327 (inactive)
11 | CCCC(=O)N(CCc1c[nH]c2ccccc12)[C@@H]1CC(C(=O)NCCO)=C[C@H](Oc2c(I)cc(CO)cc2OC)[C@H]1O | 0.627 | -1.22 (inactive) | -0.176 (inactive) | 0.0595 (inactive) | 0.789 (inactive) | 0.152 (inactive) | 0.336 (inactive) | 0.582 (inactive) | 0.114 | -0.222 | -0.131 (inactive) | 0.289 | -0.373 | -7.89 (inactive) | -1.51 (inactive) | -2.68 (inactive)
12 | OB1C=CCC(CCc2ccccc2)O1 (centres undefined) | -0.246 | -3.2 (inactive) | 0.506 (inactive) | -0.685 (inactive) | 1.45 (inactive) | -2.36 (inactive) | 2.73 (inactive) | 0.96 (inactive) | 0.23 | -0.275 | -1.15 (inactive) | 0.965 | -0.355 | -2.13 (inactive) | -0.591 (inactive) | -0.212 (inactive)
13 | C=CCNC(=O)[C@@H]1[C@H]2C(=O)O[C@H](c3ccccc3)[C@H](c3ccccc3)N2[C@H](c2ccc(OCCO)cc2)[C@@]12C(=O)N(C(=O)OCCOC)c1ccc(C#CCC(C(=O)OC)C(=O)OC)cc12 | -0.185 | 1.01 (inactive) | 0.351 (inactive) | -1.27 (inactive) | 2.85 (inactive) | 1.61 (inactive) | 0.854 (inactive) | -0.033 (inactive) | -1.24 | 0.284 | 1.33 (inactive) | 0.743 | -2.11 | -1.17 (inactive) | 0.053 (inactive) | 0.0115 (inactive)
14 | O[C@@H](Cc1ccccc1)[C@@H](/C=C/C1CC1)NCc1cccc(Cl)c1 | -0.891 | -9.37 (active) | -1.22 (inactive) | -0.316 (inactive) | -0.344 (inactive) | -1.15 (inactive) | 0.451 (inactive) | -0.957 (inactive) | -1.18 | -0.175 | -0.58 (inactive) | -0.134 | -1.44 | 0.306 (inactive) | -0.303 (inactive) | -0.682 (inactive)
15 | CO[C@H]1O[C@H](CO)[C@@H](OC(=O)Nc2ccc(Oc3ccccc3)cc2)[C@H](OC(=O)Nc2ccc3c(c2)OCO3)[C@@H]1OC(=O)Nc1ccc2c(c1)OCO2 | -1.01 | 0.77 (inactive) | -0.949 (inactive) | 0.0357 (inactive) | 1.39 (inactive) | 2.65 (inactive) | 0.759 (inactive) | -0.0218 (inactive) | -0.793 | 0.222 | 0.23 (inactive) | 0.863 | -2.05 | -6.43 (inactive) | 0.126 (inactive) | 0.561 (inactive)
16 | CCCC1(C(=O)OC)C=C2C(=C(c3ccccc3)C(=O)C2C)CN1 (centres undefined) | -0.913 | 0.629 (inactive) | -1.85 (inactive) | -1.68 (inactive) | 0.246 (inactive) | -0.0834 (inactive) | -0.0785 (inactive) | -0.181 (inactive) | -0.77 | 0.192 | 0.774 (inactive) | 0.871 | -0.105 | -8.64 (active) | -0.323 (inactive) | -0.277 (inactive)
17 | COCCCNC(=O)[C@]1(Cc2ccccc2)N=C(c2ccc(OCCCO)cc2)O[C@@H]1c1ccccc1CN=[N+]=[N-] | -0.316 | -1.29 (inactive) | -0.491 (inactive) | -0.925 (inactive) | 1.8 (inactive) | 0.0435 (inactive) | 0.228 (inactive) | 1.55 (inactive) | -1.08 | 0.0136 | 1.88 (inactive) | 0.711 | -2.33 | -3.2 (inactive) | -0.6 (inactive) | -0.537 (inactive)
18 | COCCCNC(=O)[C@@]1(CCS(=O)(=O)c2ccccc2)N=C(c2ccc(OCCCO)cc2)O[C@H]1c1ccccc1N=[N+]=[N-] | 0.531 | -0.865 (inactive) | -0.368 (inactive) | -0.396 (inactive) | -0.385 (inactive) | -0.488 (inactive) | 1.28 (inactive) | 0.863 (inactive) | -0.264 | -0.005 | 1.26 (inactive) | 0.839 | -2.72 | -3.94 (inactive) | -0.662 (inactive) | -0.624 (inactive)
19 | C=C(CCCC)/C(=C/C[C@H](OC(C)=O)c1ccccc1OCCO)c1cnc2ccccc2c1 | -0.671 | -0.468 (inactive) | -1.37 (inactive) | -5.76 (inactive) | 0.26 (inactive) | 1.15 (inactive) | -0.709 (inactive) | -0.742 (inactive) | -0.905 | -0.13 | 2.68 (inactive) | 0.657 | -2.52 | -5.13 (inactive) | 0.444 (inactive) | 0.328 (inactive)
